# Pol beta inh: blocks human DNA polymerase beta activity. P06746. Pol beta primer extension/strand displacement, fluorescence kinetic. Potency, µM (doses to about 114 µM), usual class: inhibitors. 340,000 tested, 1.3% active
#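 Pol beta (10 nM) was preincubated with compound for 15 min at room temperature. The reaction was then started with 50 nM substrate and read immediately and after a further 10 min at room temperature.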
# POLK inh: blocks human DNA polymerase kappa activity; Q9UBT6; 400,000 tested, 0.53% active; Potency, µM (doses to about 107 µM), most hits filed as inhibitors; purified Pol kappa, fluorescent DNA synthesis assay, 10 min
#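 Here, compound and 10 nM enzyme are combined for 15 min at room temperature; adding 50 nM substrate (final) starts DNA synthesis, tracked by fluorescence at 0 and 10 min against buffer-only wells.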
# APE1 inh: inhibitors of human APE1 endonuclease; 350,000 tested, 0.35% active; P27695; Potency, µM (titrated, usually from 65.8 µM), hits mostly inhibitors; recombinant APE1, TAMRA/BHQ-2 abasic DNA cleavage fluorescence; further: nearly all actives have a fitted effect of over 55% in size
# Target sequence (P27695 whole entry, looked up): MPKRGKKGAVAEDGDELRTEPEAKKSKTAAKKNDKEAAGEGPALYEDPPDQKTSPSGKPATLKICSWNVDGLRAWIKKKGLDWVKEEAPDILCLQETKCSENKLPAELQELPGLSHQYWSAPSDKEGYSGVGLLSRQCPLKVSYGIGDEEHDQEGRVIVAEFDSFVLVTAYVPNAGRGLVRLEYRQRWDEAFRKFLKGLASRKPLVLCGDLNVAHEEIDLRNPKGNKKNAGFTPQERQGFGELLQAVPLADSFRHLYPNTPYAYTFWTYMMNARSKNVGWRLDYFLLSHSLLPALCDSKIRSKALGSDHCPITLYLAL
#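 Activity was derived from the fluorescence gain between first and third kinetic reads (60 s intervals, ex 525/em 598 nm) after 50 nM THF-abasic TAMRA/BHQ-2 duplex was added to 0.75 nM APE1 preincubated 15 min with compound.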
# POLI inh: DNA polymerase iota (human) inhibition. Q9UNA4. Pol iota fluorescent replication assay, 10 min. Potency, µM (titrated, usually from 115 µM), usual class: inhibitors. 390,000 tested, 1% active
#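 Pol iota at 10 nM preincubated 15 min with compounds at room temperature; reaction started with fluorescent substrate, 50 nM final. Fluorescence read kinetically at 0 and 10 min; buffer-only wells as negative control.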
# Pol eta inh: DNA polymerase eta (human) inhibition; 390,000 tested, 1.2% active; recombinant Pol eta, fluorescent DNA replication assay; Potency, µM (titrated, usually from 114 µM), actives largely listed as inhibitors; Q9Y253
#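 Fluorescent replication assay: 50 nM final substrate added after a 15 min room-temperature compound preincubation with 10 nM enzyme. Signal taken at 0 min and again at 10 min.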
# GLS inh: blocks human kidney-isoform glutaminase activity | GLS enzymatic activity, qHTS titration | Potency, µM (top dose mostly 45.5 µM), hits mostly inhibitors | 410,000 tested, 0.21% active | O94925 | AID 624170
#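 Glutamate formation by hKGA was monitored fluorometrically using coupled glutamate oxidase, HRP and Amplex Red. Substrate was added as 1 mM L-glutamine solution; incubation was 30 min at RT after an initial read.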
# Numbers stand for hits; 0 = inactive; ? = inconclusive; - = no result given; [ ] = dose if it differs, or a comment. In the library only some 2.4% were active in any assay of this set; here they are far more common. The call rests on the fitted dose curve; in most records, active means well fitted curve in the direction sought with a large enough effect; inconclusive means small, poorly fitted or top-dose-only effect, or another doubt; inactive means no such curve, though single readings can be large; an effect the other way counts as inactive or inconclusive.
SMILES,Pol beta inh,POLK inh,APE1 inh,POLI inh,Pol eta inh,GLS inh
O=C(Nc1ccccc1N1CCOCC1)c1cc(-c2ccco2)nc2ccccc12,14µM,0,?,?,?,0
CN(CC(=O)NCc1ccc(F)cc1)S(=O)(=O)c1ccc2c(c1)c(=O)n(C)c(=O)n2C,0,0,0,?,0,0
COc1ccc2cc(CNc3ccc(C)cc3)c(=O)n(CC(=O)Nc3ccc(C)cc3Cl)c2c1,0,0,-,0,0,13µM
Cc1nnc(N/N=C\c2ccc(-c3ccccc3[N+](=O)[O-])o2)n1N,0,0,0,3.98µM,0,0
Cn1cc(-c2cc3n(n2)CCC(=O)N3CCCC(=O)Nc2ccc(Cl)cc2)c2ccccc21,?,0,-,89.1µM,0,0
COc1ccc(Nc2cc(=O)n(C3CCCCC3)c(=O)[nH]2)c(OC)c1,0,0,0,0,0,0
CC(=O)NN1C(=O)c2ccc(Oc3ccc([N+](=O)[O-])cc3)cc2C1=O,0,0,0,0,0,0
COc1cccc(C2C3=C(N=c4s/c(=C\c5ccc(OCC(=O)O)cc5)c(=O)n42)c2ccccc2CC3)c1 (stereo unspecified),?,0,0,0,89µM,0
COc1cc(/C=C(\C#N)c2[nH]nc(N)c2C#N)cc(OC)c1O,?,0,0,?,?,10µM
c1ccc(-c2cc3c(-n4cccc4)ncnc3o2)cc1,0,?,0,79.4µM,?,0
COc1ccc([C@H]2Oc3cc(O)cc(O)c3C(=O)C2[C@@H]2C(=O)c3c(O)cc(O)cc3O[C@@H]2c2ccc(OC)cc2)cc1 (stereo partly specified),?,0,0,0,0,0
COc1cc2nc(Nc3ccc(C)c(C)c3)nc(N)c2cc1OC,?,0,0,0,?,0
Cc1nc(SCC(=O)NCc2ccco2)[nH]c(=O)c1C,?,0,0,79.4µM,0,0
Cc1ccc2oc(-c3ccccc3)cc(=O)c2c1,-,0[19.4 µM],0,-,-,-
O=[N+]([O-])c1ccc(S(=O)(=O)Nc2ncccn2)cc1,0,0,0,0,0,0
CCOCCCNC(=O)c1ccc(CS(=O)(=O)Cc2ccccc2F)o1,0,89µM,0,0,?,0
O=c1ccc2cc3c([nH]c4ccc(Br)cc43)oc-2c1O,10µM,-,?,-,-,-
CC(C)CCNC(=O)C1CCN(S(=O)(=O)c2ccc3nc4c(c(C(=O)O)c3c2)CCCCC4)CC1,0,0,0,0,0,0
CCN(CC)c1ccc(/C=C/c2cccc[n+]2C)c(OC)c1,50.1µM,0,0,0,0,?
C[n+]1c(/C=C/c2ccc(O)cc2)ccc2ccccc21,15.8µM,0,0,?,0,0
CCOc1ccc(/C=C/C(=O)Nc2sc3c(c2C(=O)OC)CCCC3)cc1,0,0,-,0,0,0
C=CCOC(=O)C(=O)/C=C/c1ccc2c(c1)Cc1ccccc1-2,0,0,0,12.6µM,0,0
COCCCNC(=O)Cn1c(=O)n(CC(=O)N2CCCCC2)c(=O)c2sccc21,0,0,0,0,0,0
COc1ccc2c(c1)C(c1ccccc1OC)CC(=O)O2 (stereo unspecified),-,39.8µM,0,-,-,-
COc1ccccc1NC(=O)CSc1nc(N)c(-c2ccccc2)c(=O)[nH]1,0,0,0,0,0,0
SMILES,Pol beta inh,POLK inh,APE1 inh,POLI inh,Pol eta inh,GLS inh
COc1ccc2c(C)cc(SCC(=O)Nc3cc(C(N)=O)cc(C(N)=O)c3)nc2c1,25.1µM,0,0,35.5µM,50.1µM,0
CCn1c(SCC(=O)N/N=C/C(C)=C\c2ccco2)nnc1-c1ccccc1,28µM,?,?,45µM,?,0
CSc1nc(C(=O)N2CCCC(N3CCN(c4ccccc4C)CC3)C2)cs1 (stereo unspecified),0,0,0,0,0,0
COc1ccc2c3c(cccc13)C(=O)N(O)C2=O,35µM,0,0,0,0,0
COc1ccccc1NS(=O)(=O)c1ccc(N/N=C/c2ccccc2OCC(=O)O)c([N+](=O)[O-])c1,0,0,?,?,?,0
CCCN(CC(=O)c1cc(C)n(C)c1C)S(=O)(=O)c1cccc(C(F)(F)F)c1,0,0,0,0,0,0
COc1cccc(/C=N/NC(=O)c2cc3c(OC)ccc(OC)c3[nH]2)c1O,0,0,0,0,0,0
Cc1ccc(NC(=O)c2cc(S(=O)(=O)N3CCCCC3)c[nH]2)cc1C,0,0,0,0,0,0
O=c1[nH]c(=O)n(Cc2ccccc2)c2nc(-c3cccs3)n(CCO)c12,35.5µM,0,0,0,0,0
O=C1OC(/C(=C\Nc2cc(Cl)ccc2O)[N+](=O)[O-])c2ccccc21 (stereo unspecified),0,0,0,?,22.4µM,?
COc1cc(OC)c(NC(=O)c2cnn(-c3ccccc3)c2-n2cccc2)cc1Cl,50µM,0,-,?,0,0
CCn1c(SCC(=O)Nc2cccc(NC(C)=O)c2)nnc1-c1ccco1,0,0,0,0,0,0
COc1ccc(-n2[nH]c(C)cc2=O)cc1,0,0,?,1.12µM,0,0
Cc1ccc(C)c(SCC(=O)NC(=O)Nc2ccc3c(c2)OCCO3)c1,0,0,0,0,0,0
CCOc1ccc(NC(=O)Nc2nc(SCC)ns2)cc1,0,0,0,0,0,0
Cc1occc1C(=O)Nc1cccc(C(=O)O)c1,0,0,?,?,0,0
CCc1nnc(N/N=C/c2ccc(-c3ccc([N+](=O)[O-])cc3)o2)n1N,0,0,0,31.6µM,0,?
O=[N+]([O-])c1ccc(OCCn2cnc3ccccc32)cc1,0,0,0,0,0,0
